Source: PubChem
D2 PAM-1: HTS Assay for Positive Allosteric Modulators of the Human D2 Dopamine Receptor: Primary Screen for Potentiators. 0.34% of 340,000 active. D(2) dopamine receptor (Homo sapiens), P14416. AID 485347, 2010. HEK293 T-REx D2, calcium flux, EC20 dopamine potentiation. potentiation, % at 10 µM;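 active = potentiation over 3 SD above the plate norm, cut at about 30% in these data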; note: 0% is about no effect
Target sequence (P14416 whole entry, looked up): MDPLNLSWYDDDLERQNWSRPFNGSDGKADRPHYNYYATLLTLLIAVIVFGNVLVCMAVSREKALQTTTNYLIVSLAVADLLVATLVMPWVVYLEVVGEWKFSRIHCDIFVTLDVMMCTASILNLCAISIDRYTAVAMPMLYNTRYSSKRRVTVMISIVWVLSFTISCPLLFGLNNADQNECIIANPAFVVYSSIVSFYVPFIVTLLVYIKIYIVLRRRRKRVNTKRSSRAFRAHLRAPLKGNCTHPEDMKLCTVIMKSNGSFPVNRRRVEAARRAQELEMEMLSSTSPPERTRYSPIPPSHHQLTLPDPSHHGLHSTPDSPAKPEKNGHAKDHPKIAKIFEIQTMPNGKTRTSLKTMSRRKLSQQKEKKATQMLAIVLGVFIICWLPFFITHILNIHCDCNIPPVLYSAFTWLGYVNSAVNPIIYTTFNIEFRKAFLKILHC
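Calcium flux readout, no-wash dye, 1 read/s. Inducible HEK293 Trex D2 line, overnight 30 C. Compound alone 180 s (agonist flags), then EC20 dopamine, another 180 s to score potentiation.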
D2 ag-1: HTS Assay for Allosteric Agonists of the Human D2 Dopamine Receptor: Primary Screen for Agonists; HEK293 T-REx D2 cells, calcium flux agonist mode; activation, % at 2 µM; D(2) dopamine receptor (Homo sapiens), P14416; 0.53% of 340,000 active;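 active = activation over 3 SD above normal in the single-dose calcium agonist read, cut at about 30% in these data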; note: 0% is about no effect
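In this primary screen, compounds producing a positive calcium signal within 180 s of addition to tetracycline-induced, force-coupled HEK293 Trex D2 cells are flagged; cells are dye-loaded with a no-wash calcium kit beforehand.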
D2 PAM-2: Beta-Arrestin HTS for Positive Allosteric Modulators of the Human D2 Dopamine Receptor: Potentiators; D(2) dopamine receptor (Homo sapiens), P14416; DiscoveRx D2 beta-arrestin cells, luminescence, 90 min; 100% = 57 uM dopamine signal; potentiation, % (test concentration not listed); 0.23% of 360,000 active; AID 624464, 2012; in the data active = potentiation above about 50%; inconclusive = mostly about 30% to 49%
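PathHunter D2 cells, attached overnight at 37 deg C, received compound in DMSO plus dopamine at EC20 (50 nM final) for 90 min at 37 deg C. Beta-arrestin recruitment was read as luminescence after 1 h with detection reagent at ambient temperature.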
D2 ag-2: Beta-Arrestin HTS for Positive Allosteric Modulators of the Human D2 Dopamine Receptor: Agonists. D(2) dopamine receptor (Homo sapiens), P14416. DiscoveRx PathHunter D2 beta-arrestin, luminescence, 90 min; 100% = 57 uM dopamine signal. activation, % (no concentration beside the values). 0.084% of 360,000 active. AID 624465, 2012; in the data active = activation above about 40%; inconclusive = between about 15% and that limit
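DiscoveRx PathHunter D2 beta-arrestin cells (2,100/well) attached overnight, then compound-stimulated 90 min at 37 C in HBSS/10 mM HEPES/0.1% Tween-20 buffer; beta-galactosidase complementation read by luminescence after 1 h at ambient temperature. Dopamine 57 uM final (EC100) as control.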
D2 antagonist: HTS Assay for Allosteric Antagonists of the Human D2 Dopamine Receptor: Primary Screen for Antagonists. D(2) dopamine receptor (Homo sapiens), P14416. HEK293 TREx D2 cells, calcium flux, dopamine EC80. inhibition, % at 10 µM. 2% of 340,000 active; in the data active = inhibition above about 30%; inactive = below that, where a call was filed; note: 0% is about no effect
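Inhibition of EC80 dopamine-driven calcium flux, recorded kinetically, defines activity here; cells are a tetracycline-induced HEK293 T-REx line expressing force-coupled D2.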
* = called active by the depositor; ? = inconclusive; nt = not tested or not shown; ! = a repeat was not active. The list is not random: actives were taken first. Their share in the collection is about 2.4%.

SMILES | D2 PAM-1 | D2 ag-1 | D2 PAM-2 | D2 ag-2 | D2 antagonist
O=C(Nc1ccccc1)c1ccc(CN2CCc3ccccc3C2)cc1 | nt | -0.5 | -12.1 | 0.5 | 54.2*
CC(C(=O)Nc1ccc(OCc2ccccc2)cc1)N1CCCC1 (stereo not drawn) | -2.2 | 0.0 | 0.6 | 2.9 | 7.2
CCOC(=O)c1cc(NC(=O)CN2CCCC2)cc(C(=O)OCC)c1 | 35.6* | -1.7 | -3.3 | 3.3 | 9.2
O=C(Cc1ccc(Cl)cc1)Nc1ccc(N2CCN(C(=O)c3ccco3)CC2)cc1 | 32.2* | -0.2 | -12.7 | 1.3 | -15.8
CN(c1cccc(NS(=O)(=O)c2cccs2)c1)S(C)(=O)=O | 30.4* | 0.1 | -3.1 | 3.0 | 16.6
COc1ccc([C@H]2C[C@@H](n3cc(COC(=O)c4ccccc4)nn3)[C@H](O)CN2Cc2cccs2)cc1 | nt | nt | 1.7 | -10.9 | nt
CC(C)(C)CC(=O)Nc1cc2c3c(c1)CCC(=O)N3CCC2 | 2.7 | 0.1 | -10.2 | -0.5 | 35.3*
CCCCc1ccc(NC(=S)NCCO)cc1 | 13.1 | -0.2 | -8.3 | 0.7 | 30.9*
CCn1c(=O)c2cc(C(=O)Nc3cc(C)c(Cl)cc3OC)sc2c2ccccc21 | 6.5 | nt | nt | nt | nt
O=C(C1CCCN(Cc2ccc3c(c2)OCO3)C1)N1CCCC1 (stereo not drawn) | 1.4 | 0.2 | -3.7 | -0.7 | -12.8
OC(c1ccccc1)c1ncc(-c2cccc(OCc3ccccc3)c2)[nH]1 (stereo not drawn) | nt | nt | -1.0 | -3.1 | nt
CCOC(=O)C1CCN(C/C=C/c2ccccc2)CC1 | -7.2 | -0.9 | -2.1 | -3.2 | -22.5
O=c1c2ccccc2[nH]c(=S)n1CCCN1CCN(c2ccccc2)CC1 | 4.9 | 0.6 | ? | ? | -23.8
CC(=O)N1CCCN(Cc2cn(-c3cccc(C)c3)nc2-c2cccc(F)c2)CC1 | 7.4 | 0.1 | -20.4 | -1.6 | -2.6
COc1ccc(-c2cc(C(=O)Nc3ccccc3SC)no2)cc1 | nt | nt | -0.9 | -1.7 | nt
Cc1cccnc1NC(=O)CCc1c[nH]c2ccccc12 | 5.1 | 0.4 | 1.0 | 0.9 | 31.2*
Cc1cccc(OCc2nnc(SCC(=O)NCC3CCCO3)n2C)c1 (stereo not drawn) | 37.4* | -0.4 | -3.8 | -0.7 | 6.6
CCC12CN3CC(CC)(CN(C1)C3c1ccc(OCc3ccccc3)cc1)C2=O (stereo not drawn) | -0.7 | 0.7 | nt | nt | nt
O=S(=O)(c1ccc(F)cc1)N1CCN(CC(O)COCc2cccs2)CC1 (stereo not drawn) | 4.6 | 0.2 | 23.9 | 0.4 | 5.7
CCc1ccc(NC(=O)Cn2c(=O)n(-c3cc(OC)c(OC)c(OC)c3)c(=O)c3ccccc32)cc1 | -7.1 | 0.2 | nt | nt | nt
CN1C(C(=O)Nc2ccc(OC(F)(F)F)cc2)=CC(c2ccc3c(c2)OCO3)=NS1(=O)=O | 75.3*! | 0.0 | -2.2 | 2.2 | -19.8
COc1ccccc1N1CCN(CCCCN2C(=O)C3CCCCN3C2=O)CC1 (stereo not drawn) | -18.2 | 0.3 | -28.1 | 1.4 | 94.3*
O=C(c1[nH]c(C(F)(F)F)nc1-c1ccccc1)N1CCC(Cc2ccccc2)CC1 | nt | nt | 0.2 | 6.0 | nt
O=C(O)CCCC(=O)Nc1ccc(N2CCCC2)cc1 | 1.0 | -0.1 | 69.2* | 5.1 | -2.7
CCN(CC)S(=O)(=O)c1cccc(NC(=O)COC(=O)c2cc(=O)c3ccccc3o2)c1 | 30.7* | 1.0 | -13.7 | -1.1 | -4.7
SMILES | D2 PAM-1 | D2 ag-1 | D2 PAM-2 | D2 ag-2 | D2 antagonist
CCN(CCCn1c(=S)[nH]c2ncccc2c1=O)c1ccccc1 | 1.3 | -0.9 | -6.0 | -1.7 | -2.2
COCCCn1c(SCC(=O)c2c(N)n(C3CC3)c(=O)[nH]c2=O)nnc1-c1ccccc1Cl | nt | nt | -5.5 | -2.2 | nt
C=CCn1c(SCC(C)=O)nc2scc(-c3ccc(C)o3)c2c1=O | 23.2 | -2.5 | -7.9 | 0.8 | -6.2
COc1cccc(NC(=O)/C=C/c2ccc(S(=O)(=O)N3CCOCC3)cc2)c1 | -20.6 | 0.1 | -3.7 | -2.1 | 47.3*
CCC(NS(=O)(=O)c1ccc(C)cc1)C(=O)N1CCC2(O)CCCCC2C1 (stereo not drawn) | 38.6* | 0.0 | -1.2 | 0.1 | 9.2
CCOC(=O)C1CCCN(Cc2c(Cl)cccc2Cl)C1 (stereo not drawn) | 0.0 | -0.1 | -12.6 | -2.5 | -9.7
N#CCSc1nc2ccccc2c2nc3ccccc3n12 | 5.1 | 3.3 | -6.1 | -0.5 | 32.5*
N/C(Cc1ccc([N+](=O)[O-])cc1)=N\OC(=O)C(c1ccccc1)c1ccccc1 | -5.5 | 0.0 | 89.4* | 12.3 | 12.3
O=C(CSc1nnc(NC(=O)c2cccc(F)c2)s1)NCC1CCCO1 (stereo not drawn) | 10.5 | nt | -3.4 | -1.0 | nt
O=C(NC(=O)c1ccccc1)Nc1ccc(Cl)cn1 | -11.5 | 1.3 | -15.2 | -1.1 | 4.9
CC(=O)N1CCc2c(sc3c2c(=O)n(-c2ccccc2)c(=O)n3CC(=O)Nc2ccccc2)C1 | nt | 0.1 | nt | nt | nt
CC(=O)Oc1ccc(Oc2ccc(-c3noc(C)n3)cc2)cc1 | 33.2* | 0.0 | -15.0 | 0.5 | 17.6
Cc1ccc(CNC(=O)CCc2c(C)nn(-c3ccc(N4CCCCC4)nn3)c2C)cc1 | 6.1 | 0.2 | nt | nt | nt
CCCCN(C)CCCNC(=O)c1ccc2c(c1)N(CC)C(=O)c1ccccc1S2=O (stereo not drawn) | -32.3 | -0.6 | -18.9 | -3.6 | 69.8*
CCN1CCN(c2nc(Nc3ccccc3)nc(N)c2[N+](=O)[O-])CC1 | -19.8 | -2.2 | -34.8 | -6.9 | 84.2*
Cc1ccccc1NC(=O)CSc1nc(=O)n(CCN2CCOCC2)c2c1CCC2 | 17.5 | 0.7 | nt | nt | nt
CS(=O)(=O)c1nc(-c2cccs2)cc(C(F)(F)F)n1 | 0.9 | 2.2 | nt | nt | 8.7
CCOc1ccc(CNc2ccc(N3CCCC3)cc2)cc1 | 1.7 | -0.4 | 2.7 | 2.4 | -27.7
Oc1ccc2ccccc2c1C=Nc1cc(C(F)(F)F)ccc1N1CCCC1 | 11.2 | -0.3 | 55.2* | 6.8 | 6.2
Cc1c(NS(=O)(=O)c2ccc(NC(=O)CCC(=O)O)cc2)c(=O)n(-c2ccccc2)n1C | -4.2 | 1.2 | -7.3 | 8.0 | 30.1*
O=C(c1ccc(S(=O)(=O)Nc2ccccc2Cl)cc1)N1CCCC1 | nt | nt | -0.7 | 0.0 | nt
COc1cccc(CC(=O)Nc2ccccc2C(=O)N2CCOCC2)c1 | -0.4 | 0.4 | -5.9 | -0.1 | -3.5
Cc1ccc(NC(=O)/C=C/c2cccc(C(F)(F)F)c2)cc1 | -21.3 | 1.0 | -9.1 | -2.6 | 68.5*
Cc1cc2ccccc2c(=O)n1CC(=O)NCC(=O)N1CCN(c2ccccc2)CC1 | -0.1 | 1.5 | -6.7 | -3.7 | 64.0*
Cc1c(C(=O)N(Cc2ccccc2F)C2CCS(=O)(=O)C2)oc2ccc(F)cc12 (stereo not drawn) | -0.6 | 9.9 | nt | nt | nt
Cc1nn(-c2ccccc2)c2c1C1(C(=O)N(C(C)C)c3ccccc31)C(C#N)=C(N)O2 (stereo not drawn) | -10.5 | 0.8 | 60.3* | 11.2 | 12.1
CC(C)N(C(C)C)S(=O)(=O)c1ccc(N2CCc3ccccc3C2)nc1 | -9.6 | 1.0 | 1.8 | -4.6 | 1.3
